Data from the supplement of paper PMC7411054.
Structures can show the parent of a compound that is named as a salt. Values without a mark were called inactive.

Each compound was assayed on HepG2-TUBA1B-RELA (assay: phenotypically active (imaging signature differs from DMSO and reproducible) at any of 0.3-9 uM (binary (1 = active, 0 = inactive)); higher = active). Settings: treatment time: 24 h.
In short: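 The reporter lines, fifteen in total and built by gene editing in A549, HepG2 and WPMY1 cells, used BFP for segmentation alongside GFP and RFP/FusionRed markers. Each was treated at 0.3, 1, 3 or 9 µM for 24 h in four wells and then imaged live, with live-cell features normalised to solvent control wells. Deviation meant ≥3 of 4 wells beyond the 95th percentile of control Euclidean distances; reproducibility meant a median replicate Pearson correlation above the 95th percentile of non-replicates. Only conditions meeting both were scored as phenotypically active.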

Structure (SMILES)	phenotypically active
C[C@]12CC[C@H]3[C@@H](CC[C@]4(O)C[C@@H](O)CC[C@]34C=O)[C@@]1(O)CC[C@@H]2C1=CC(=O)OC1 [Strophanthidin]	1 (active)
CN1CCC2=C[C@H](O)[C@H]3OC(=O)c4cc5c(cc4[C@H]3[C@@H]21)OCO5 [Hippeastrine hydrobromide]	0
C=C1[C@@H](O)C2C=CC[C@H](C)C(=O)[C@](C)(O)C=C[C@@H](OC(C)=O)[C@]23C(=O)N[C@H](Cc2ccccc2)[C@@H]3[C@@H]1C (some centres not stated) [Cytochalasin D]	1 (active)
COc1ccc(C[C@H]2NC[C@H](O)[C@H]2OC(C)=O)cc1 [Anisomycin]	1 (active)
C[C@@H]1CC[C@H]2[C@@H](C)C(=O)O[C@@H]3O[C@@]4(C)CC[C@@H]1[C@]32OO4 [Artemisinin]	1 (active)
O=C1NC(=O)c2c1c1c3ccccc3n3c1c1c2c2ccccc2n1C1CCC3O1	0
Cc1sc2c(c1C)C(c1ccc(Cl)cc1)=N[C@@H](CC(=O)OC(C)(C)C)c1nnc(C)n1-2	1 (active)
CN1C[C@H](C(=O)N[C@]2(C)O[C@@]3(O)[C@@H]4CCCN4C(=O)[C@H](Cc4ccccc4)N3C2=O)C[C@@H]2c3cccc4[nH]cc(c34)C[C@H]21.CN1C[C@H](C(=O)N[C@]2(C)O[C@@]3(O)[C@@H]4CCCN4C(=O)[C@H](Cc4ccccc4)N3C2=O)C[C@@H]2c3cccc4[nH]cc(c34)C[C@H]21 [dihydroergotamine]	1 (active)
C[C@@]12C(=O)OC(=O)[C@]1(C)[C@H]1CC[C@@H]2O1 [Cantharidin]	1 (active)
COc1cc2c(c(OC)c1OC)-c1ccc(OC)c(=O)cc1[C@@H](NC(C)=O)CC2 [colchicine]	1 (active)
CC(C)(O)[C@H]1O[C@H]2CC[C@@]3(C)[C@@](O)(CC[C@H]4Cc5c([nH]c6ccccc56)[C@@]43C)C2=CC1=O [paxilline]	0
N#CC(C#N)=NNc1cccc(Cl)c1	1 (active)
Cc1c(C(=O)Nc2cccc(C(F)(F)F)c2)cc(-c2ccccc2)n1CCCN1CCOCC1	0
CCN1CCN(C(=O)Cc2ccc(Nc3ncc(F)c(Nc4ccc(C(=O)Nc5ccccc5Cl)cc4)n3)cc2)CC1	1 (active)
CC(C)(C)c1cc(C=C(C#N)C#N)cc(Br)c1O	0
O=C(NCCN1CCC2(CC1)C(=O)NCN2c1cccc(F)c1)c1ccc(F)c(F)c1 [ML 298 hydrochloride]	1 (active)
CC(C)(N)Cc1ccccc1 [phentermine]	0
CCn1cnc2c(Nc3cccc(Cl)c3)nc(N[C@H]3CCCC[C@H]3N)nc21	1 (active)
O=C(Nc1ccncc1)C(=O)c1cn(Cc2ccc(Cl)cc2)c2ccccc12 [Indibulin]	1 (active)
CC[C@@H](C(=O)[C@@H](C)[C@@H](O)[C@H](C)[C@@H]1O[C@@H]([C@@H](CC)C(=O)O)CC[C@@H]1C)[C@H]1O[C@]2(C=C[C@@H](O)[C@]3(CC[C@@](C)([C@H]4CC[C@](O)(CC)[C@H](C)O4)O3)O2)[C@H](C)C[C@@H]1C [Salinomycin Sodium]	1 (active)
CC[C@@H](CO)NC(=O)[C@@H]1C=C2c3cccc4c3c(cn4C)C[C@H]2N(C)C1 [methysergide]	0
CN1C[C@H](C(=O)N[C@]2(C)O[C@@]3(O)[C@@H]4CCCN4C(=O)[C@H](Cc4ccccc4)N3C2=O)C=C2c3cccc4[nH]cc(c34)C[C@H]21 [ergotamine]	1 (active)
C[C@H](CCC(=O)O)C[C@H](C)C[C@H](C)C(=O)/C=C(\O)[C@H](C)C[C@H](C)C/C=C/[C@@H](C)[C@@H](O)[C@@H](C)[C@@H](O)C[C@@H]1CC[C@@](C)([C@H]2CC[C@@](C)([C@@H](C)O)O2)O1 [Ionomycin free acid]	1 (active)
N#CC(C#N)=NNc1ccc(OC(F)(F)F)cc1	1 (active)
COC1=CC(C)=C[C@@H](C)[C@@H](O)[C@@H](C)CC(C)=CC=C[C@H](OC)[C@@H]([C@@H](C)[C@@H](O)[C@H](C)[C@@]2(O)C[C@@H](O)[C@H](C)[C@@H](C(C)C)O2)OC1=O [Bafilomycin A1]	1 (active)
COc1cc([C@@H]2c3cc4c(cc3[C@H](O)[C@H]3COC(=O)[C@H]23)OCO4)cc(OC)c1OC [Podophyllotoxin]	1 (active)
CC[C@]12C=CCN3CC[C@]4(C(=C(C(=O)OC)C1)Nc1ccccc14)[C@@H]32 [Tabersonine dichlorhydrate]	1 (active)
